Results taken from PubChem BioAssay (NCATS).
Records with an inconclusive call do not appear. Active and inactive are the calls of the source. Unless noted, the call rests on the fitted dose curve; in most records, active means well fitted curve in the direction sought with a large enough effect; inconclusive means small, poorly fitted or top-dose-only effect, or another doubt; inactive means no such curve, though single readings can be large; an effect the other way counts as inactive or inconclusive.

How the values were obtained:
[1] = qHTS assay for measurement of the activity of small molecule inhibitors on Zika virus induced Caspase-3 activity in human iPSC derived neural progenitor cells (hNPCs) (AID 1224857); further: % of control where 0% means no effect; nearly all actives have a fitted effect of over 65% in size
Procedure, shortened: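 Zika virus (2 FFU/cell) infection of human iPSC-derived NPCs, 6 h, following 1 h compound preincubation. Read-out: Caspase-Glo 3/7 luminescence.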

[2] = qHTS assay for measurement of the activity of small molecule inhibitors on Zika virus induced Caspase-3 activity in human astrocytoma cells (AID 1224859);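 further: plate controls were ZIKV-infected untreated cells for no effect and uninfected cells for full effect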
Procedure, shortened: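 Caspase activation in ZIKV-infected SNB-19 cells (2 FFU/cell, 6 h) measured by Caspase-Glo 3/7 luminescence after 30 min RT; compound pre-incubated 1 h; normalised to uninfected and infected controls.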

[3] = qHTS assay to identify small molecule inhibitors of chordoma cells - UCH-1 (AID 1259355); further: nearly all actives have a fitted effect of over 55% in size; further: potency means the concentration at half of the fitted maximal effect
Procedure, shortened: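 Seed 800 cells per well; incubate overnight at 37 C, 5% CO2. Add test compounds (15 concentrations), then the auranofin–topoisomerase-agent combination. Incubate 48hr, add CellTiter-Glo, wait 30min, read luminescence.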

[4] = qHTS assay to identify small molecule inhibitors of chordoma cells - UCH-2 (AID 1259356); further: on the % scale 0 is the no-effect control and ±100 the full control effect
[5] = P-glycoprotein substrates identified in KB-8-5-11 adenocarcinoma cell line, qHTS therapeutic library screen (AID 1346987); further: nearly all actives have a fitted effect of over 65% in size; further: potency means the concentration at half of the fitted maximal effect
Procedure, shortened: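 KB-8-5-11, a colchicine-selected P-gp-overexpressing KB-3-1 subline, was grown without colchicine for the assay. Cells were seeded at 500 cells/well, dosed in concentration-response and incubated 72 h at 37 degree C, 5% CO2. Viability was read by CellTiter-Glo luminescence.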

[6] = NS1 protein of Zika virus - qHTS assay to identify small molecule inhibitors in human HEK 293 cells (AID 1347053);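 further: plate controls were infected untreated cells for no effect and uninfected cells for full effect; nearly all actives have a fitted effect of over 55% in size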
Procedure, shortened: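 HEK 293 cells, seeded 20 h at 37 C, were pretreated with compound 1 h, then infected with ZIKV MR766 (MOI = 0.5) for 24 h. NS1 was read by TR-FRET with two anti-NS1 antibodies, normalized to uninfected and infected wells.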

[7] = qHTS profiling of the MIPE4 collection as inhibitors of Plasmodium falciparum (3D7) proliferation (AID 743344; call rule not given here;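 further: scaled between DMSO vehicle wells and 0.29 µM artemisinin as full inhibition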); conditions: P. falciparum 3D7 in erythrocytes, SYBR Green DNA fluorescence, 72 h; at 28.5 µM (top of the series) unless noted
Procedure, shortened: (§1)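 Erythrocytes infected with P. falciparum (0.3% parasitemia, 2.5% hematocrit) incubated with compounds 72 h at 37 C, 5% CO2. Lysis with saponin/Triton buffer containing SYBR Green I, overnight at room temperature in the dark; DNA fluorescence (485/535 nm) normalised to 0.29 uM artemisinin and DMSO.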

[8] = qHTS profiling of the MIPE4 collection as inhibitors of Plasmodium falciparum (DD2) proliferation (AID 743345; call rule not given here); conditions: P. falciparum Dd2 in erythrocytes, SYBR Green DNA, 72 h; at 28.5 µM (top of the series) unless noted
Procedure, shortened: as §1

[9] = qHTS profiling of the MIPE4 collection as inhibitors of Plasmodium falciparum (DD2) proliferation (Rep 2) (AID 743346; call rule not given here); conditions: P. falciparum Dd2 in erythrocytes, SYBR Green DNA, 72 h; at 28.5 µM (top of the series) unless noted
Procedure, shortened: as §1

[10] = qHTS profiling of the MIPE4 collection as inhibitors of Plasmodium falciparum (HB3) proliferation (AID 743347; call rule not given here;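 further: plate controls were DMSO vehicle wells for no effect and artemisinin wells for full effect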); conditions: P. falciparum HB3 in erythrocytes, SYBR Green DNA, 72 h; at 28.5 µM (top of the series) unless noted
Procedure, shortened: as §1

[11] = Natriuretic polypeptide receptor (hNpr1) antagonism - Pilot counterscreen GloSensor control cell line (AID 1347045; calls by dose curve; further: on the % scale 0 is the no-effect control and ±100 the full control effect)
Procedure, shortened: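 HEK293 cGMP GloSensor cells preloaded 2 h with 2% GloSensor reagent, then compound 30 min before baseline luminescence read. Stimulated with 50 uM sodium nitroprusside, 20 min at room temperature, then read again; counterscreen for Npr1 antagonism.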

[12] = target: Atrial natriuretic peptide receptor 1 (Homo sapiens) (UniProt P16066); assay: Natriuretic polypeptide receptor (hNpr1) antagonism - Pilot screen (AID 1347049; calls by dose curve;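 further: agonist-evoked cGMP luminescence read 20 min after hNppA addition; on the % scale 0 is the no-effect control and ±100 the full control effect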)
Sequence of Atrial natriuretic peptide receptor 1 (Homo sapiens) (P16066 whole entry, looked up): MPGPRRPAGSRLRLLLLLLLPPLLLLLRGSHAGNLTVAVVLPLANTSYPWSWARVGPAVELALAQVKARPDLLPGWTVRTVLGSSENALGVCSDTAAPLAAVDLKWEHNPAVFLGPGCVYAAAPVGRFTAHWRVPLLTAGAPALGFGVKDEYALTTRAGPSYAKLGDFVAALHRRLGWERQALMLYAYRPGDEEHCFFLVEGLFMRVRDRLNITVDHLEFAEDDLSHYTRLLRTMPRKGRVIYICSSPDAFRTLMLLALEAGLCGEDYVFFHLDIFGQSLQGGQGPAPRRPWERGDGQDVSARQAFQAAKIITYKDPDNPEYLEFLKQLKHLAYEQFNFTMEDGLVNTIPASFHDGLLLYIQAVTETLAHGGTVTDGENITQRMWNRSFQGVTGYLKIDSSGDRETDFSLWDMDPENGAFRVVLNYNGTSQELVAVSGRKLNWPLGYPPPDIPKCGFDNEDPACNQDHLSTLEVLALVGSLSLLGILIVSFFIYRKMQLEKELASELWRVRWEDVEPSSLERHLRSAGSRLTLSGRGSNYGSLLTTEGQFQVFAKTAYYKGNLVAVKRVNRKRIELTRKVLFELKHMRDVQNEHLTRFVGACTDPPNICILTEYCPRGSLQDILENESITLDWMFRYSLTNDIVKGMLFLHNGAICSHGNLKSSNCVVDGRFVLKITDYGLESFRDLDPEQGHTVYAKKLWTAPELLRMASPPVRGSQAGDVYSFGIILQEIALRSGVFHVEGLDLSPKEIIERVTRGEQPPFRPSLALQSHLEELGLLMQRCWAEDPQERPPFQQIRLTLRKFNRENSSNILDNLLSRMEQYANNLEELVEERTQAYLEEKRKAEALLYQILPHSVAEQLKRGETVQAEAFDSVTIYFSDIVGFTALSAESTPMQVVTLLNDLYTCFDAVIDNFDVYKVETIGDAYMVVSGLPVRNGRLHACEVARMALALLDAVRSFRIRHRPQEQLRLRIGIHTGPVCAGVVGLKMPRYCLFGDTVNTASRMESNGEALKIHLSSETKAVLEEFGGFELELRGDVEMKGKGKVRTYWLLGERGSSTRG
Procedure, shortened: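 Readout is cGMP-driven firefly luciferase luminescence in HEK293 cells carrying hNpr1 and a PDE5-domain GloSensor, read before and 20 min after 0.1 nM hNppA stimulation. Cells had 2% substrate reagent for 2 h and test compound for 30 min.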

[13] = target: Atrial natriuretic peptide receptor 2 (Homo sapiens) (UniProt P20594); assay: Natriuretic polypeptide receptor (hNpr2) antagonism - Pilot subtype selectivity assay (AID 1347050; calls by dose curve; further: on the % scale 0 is the no-effect control and ±100 the full control effect)
Sequence of Atrial natriuretic peptide receptor 2 (Homo sapiens) (P20594 whole entry, looked up): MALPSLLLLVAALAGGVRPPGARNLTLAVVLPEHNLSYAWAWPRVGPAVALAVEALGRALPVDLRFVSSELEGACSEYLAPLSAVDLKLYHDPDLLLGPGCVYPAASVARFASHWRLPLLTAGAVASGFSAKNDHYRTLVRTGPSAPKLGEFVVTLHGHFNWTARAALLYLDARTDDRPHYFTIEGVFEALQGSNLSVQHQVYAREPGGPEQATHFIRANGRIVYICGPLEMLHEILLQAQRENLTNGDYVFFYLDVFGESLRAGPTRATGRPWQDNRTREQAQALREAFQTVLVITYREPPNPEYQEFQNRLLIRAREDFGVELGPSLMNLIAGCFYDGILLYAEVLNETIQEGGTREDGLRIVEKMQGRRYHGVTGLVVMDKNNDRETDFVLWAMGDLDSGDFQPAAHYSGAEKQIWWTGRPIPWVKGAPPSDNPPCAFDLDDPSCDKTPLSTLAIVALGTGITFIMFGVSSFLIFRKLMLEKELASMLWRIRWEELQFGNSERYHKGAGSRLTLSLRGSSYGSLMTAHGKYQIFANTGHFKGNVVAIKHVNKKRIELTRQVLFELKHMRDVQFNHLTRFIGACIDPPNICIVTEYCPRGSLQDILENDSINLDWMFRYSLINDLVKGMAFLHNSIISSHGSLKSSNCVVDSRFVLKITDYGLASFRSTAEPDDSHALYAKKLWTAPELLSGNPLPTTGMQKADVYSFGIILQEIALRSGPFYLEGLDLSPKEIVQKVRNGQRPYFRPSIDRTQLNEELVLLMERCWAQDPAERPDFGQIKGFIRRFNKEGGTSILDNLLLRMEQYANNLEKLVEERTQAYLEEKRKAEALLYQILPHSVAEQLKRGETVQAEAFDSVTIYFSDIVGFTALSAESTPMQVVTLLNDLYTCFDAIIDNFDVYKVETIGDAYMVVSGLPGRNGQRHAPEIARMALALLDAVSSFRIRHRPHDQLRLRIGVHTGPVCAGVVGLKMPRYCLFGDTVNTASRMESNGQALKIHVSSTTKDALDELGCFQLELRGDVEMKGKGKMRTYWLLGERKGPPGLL
Procedure, shortened: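 Pilot selectivity screen against hNpr2: HEK293 cGMP-sensor cells are treated with LOPAC1280 compounds, then with hNppC peptide at 1 nM final. The cGMP-driven luminescence change over 20 min at room temperature is the read-out.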

C/C=C/c1ccc(OC)cc1
inactive: outcome [1] | outcome [2] | Potency [3] | Potency [4] | Potency [5] | Potency [6]

CO/N=C1\CN(c2nc3c(cc2F)c(=O)c(C(=O)O)cn3C2CC2)CC1CN (stereo not drawn)
inactive: outcome [1] | outcome [2] | Potency [3] | Potency [4] | Potency [6]

N[C@@H](CCC(=O)N[C@@H](CS)C(=O)NCC(=O)O)C(=O)O
inactive: outcome [1] | outcome [2] | Potency [3] | Potency [4] | Potency [6]

Cc1cccn2c(=O)c(-c3nnn[nH]3)cnc12
inactive: outcome [1] | outcome [2] | Potency [3] | Potency [4] | Potency [6]

CCCCOc1ccc(OCCCN2CCOCC2)cc1
inactive: outcome [1] | outcome [2] | Potency [3] | Potency [4] | Potency [6]

CC(=O)Oc1ccc2c(c1)CC[C@@H]1[C@@H]2CC[C@]2(C)[C@@H](O)CC[C@@H]12
inactive: outcome [1] | outcome [2] | Potency [3] | Potency [4] | Potency [6]
active: Potency [5] 5.17 µM

C#C[C@]1(O)CC[C@H]2[C@@H]3CCc4cc(OC5CCCC5)ccc4[C@H]3CC[C@@]21C
inactive: outcome [1] | outcome [2] | Potency [3] | Potency [4] | Potency [6]

CC(=O)OCC(=O)NCCCOc1cccc(CN2CCCCC2)c1
inactive: outcome [1] | outcome [2] | Potency [3] | Potency [4] | Potency [6]

CCN1CCCC1=O
inactive: outcome [1] | outcome [2] | Potency [3] | Potency [4] | Potency [5] | Potency [6]

CCCCc1nc(Cl)c(CO)n1Cc1ccc(-c2ccccc2-c2nn[nH]n2)cc1
inactive: outcome [1] | outcome [2] | Potency [3] | Potency [4] | Potency [6]

COc1ccc(CCN2CCC(Nc3nc4ccccc4n3Cc3ccc(F)cc3)CC2)cc1
active: Potency [3] 31.6 µM | Potency [5] 20.6 µM
inactive: outcome [1] | outcome [2]

CN1CCN(CCCN2c3ccccc3Sc3ccc(S(=O)(=O)N(C)C)cc32)CC1
inactive: outcome [1] | outcome [2] | Potency [3] | Potency [4]
63.5% [at 9.64 µM]: parasite growth, % of DMSO control [7]
44% [at 9.64 µM]: parasite growth remaining, % of DMSO control (lower = more inhibition) [8]
48.8% [at 9.64 µM]: parasite growth, % of control (lower = inhibition) [9]
68.8% [at 9.64 µM]: growth, % of control [10]

CCOC(=O)[C@H](CCc1ccccc1)N[C@@H](C)C(=O)N1Cc2ccccc2C[C@H]1C(=O)O
inactive: outcome [1] | outcome [2] | Potency [3] | Potency [5] | Potency [6]

Nc1nc2ncc(CNc3ccc(C(=O)N[C@@H](CCC(=O)O)C(=O)O)cc3)nc2c(=O)[nH]1
inactive: outcome [1] | outcome [2] | Potency [3] | Potency [4] | Potency [6]

CN1C2CCC1CC(OC(=O)c1c[nH]c3ccccc13)C2 (stereo not drawn)
inactive: outcome [1] | outcome [2] | Potency [3] | outcome [11] | outcome [12] | outcome [13]

Nc1ccc(/C=C/c2ccc(N)cc2S(=O)(=O)O)c(S(=O)(=O)O)c1
inactive: activity change, negative = inhibition [1] -14.7% [at 0.568 µM] | activity change, negative = inhibition [2] -3.2% [at 0.568 µM] | Potency [3] | Potency [5] | activity change, negative = inhibition [6] -8.83% [at 0.593 µM]

CCOC(=O)c1cccc(N)c1
inactive: outcome [1] | outcome [2] | Potency [3] | Potency [5] | Potency [6]

CCCCOc1ccc(C(=O)CCN2CCCCC2)cc1
inactive: outcome [1] | outcome [2] | Potency [3] | Potency [6]

CC(C)(Oc1ccc(Cl)cc1)C(=O)O
inactive: outcome [1] | outcome [2] | Potency [3] | Potency [4] | Potency [6]

COc1ccc(/C=C/C(=O)c2ccc(OC)cc2OC)cc1
inactive: outcome [1] | outcome [2] | Potency [3] | Potency [6]

COc1cccc(OC)c1C(=O)N[C@@H]1C(=O)N2[C@@H]1SC(C)(C)[C@@H]2C(=O)O
inactive: outcome [1] | outcome [2] | Potency [3] | Potency [4] | Potency [6]

C#C[C@]1(O)CC[C@H]2[C@@H]3CCC4=CC(=O)CC[C@@H]4[C@H]3CC[C@@]21C
inactive: outcome [1] | outcome [2] | Potency [3] | Potency [6]

COc1cccc2c1C(=O)c1c(O)c3c(c(O)c1C2=O)C[C@@](O)(C(C)=O)C[C@@H]3O[C@H]1C[C@H](N)[C@H](O)[C@H](C)O1
inactive: outcome [1] | outcome [2] | Potency [6]
active: Potency [3] 1.78 µM

CC(=O)c1ccc2c(c1)N(CCCN1CCC(CCO)CC1)c1ccccc1S2
inactive: outcome [1] | outcome [2] | Potency [3] | Potency [5] | Potency [6]

Clc1ccc2c(c1)CCc1cccnc1C2=C1CCNCC1
inactive: outcome [1] | outcome [2] | Potency [3] | Potency [4] | Potency [6]

O=C(Nc1ccc(Cl)c(Cl)c1)C1CC1
inactive: outcome [1] | outcome [2] | Potency [3] | Potency [4] | Potency [6]

CC(=O)N/N=C/c1ccc([N+](=O)[O-])o1
inactive: outcome [1] | outcome [2] | Potency [3] | Potency [5] | Potency [6]

CCCCCCCCCCCCCCCCOP(=O)([O-])OCC[N+](C)(C)C
inactive: outcome [1] | outcome [2] | Potency [3] | Potency [6]

C[N+]1(CCCCC[N+]2(C)CCCC2)CCCC1
inactive: outcome [1] | outcome [2] | Potency [3] | Potency [5] | outcome [11] | outcome [13] | Potency [6]
